Results reported in PubChem BioAssay (EPA / NIEHS).
Calls of active or inactive are those of the source. The calls were made as follows: active = hit-call score of the fitted dose curve at least 0.9, where 1 is the maximum; inactive = score below 0.9.

Assays:
[1] = read-out: Matrix Metallopeptidase 9 (MMP9), MMP9 (gene 4318); test: BSK_KF3CT_MMP9: BioMAP Diversity Plus: KF3CT Assay for Matrix Metallopeptidase 9 (MMP9) Biomarker Activity (AID 2283074); settings: primary human keratinocytes with fibroblasts; actives raise or lower the signal;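 as to AC50: MMP9 protein level quantified by ELISA in the co-culture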
Method in brief: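 MMP-9 quantified by ELISA after 24 h chemical treatment of primary human skin keratinocyte/fibroblast co-cultures; gain or loss fitted against DMSO, with parallel SRB staining (0.1% SRB, 560 nm) for overt cytotoxicity.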

[2] = read-out: urokinase plasminogen activator (uPA), PLAU (gene 5328); test: BSK_KF3CT_uPA: BioMAP Diversity Plus: KF3CT Assay for urokinase plasminogen activator (uPA) Biomarker Activity (AID 2283075); settings: primary human keratinocytes with fibroblasts; actives raise or lower the signal
Method in brief: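 ELISA read-out of uPA 24 h after dosing human skin keratinocytes co-cultured with foreskin fibroblasts. Signal change fitted both ways relative to DMSO; sulforhodamine B on parallel cultures marks overt cytotoxicity.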

CD40, CD40 (gene 958) [3] = test: BSK_LPS_CD40: BioMAP Diversity Plus: LPS Assay for CD40 Biomarker Activity (AID 2283076); settings: primary human HUVEC with PBMC; actives raise or lower the signal
Method in brief: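 Using a multiplexed primary human co-culture (umbilical vein endothelium plus PBMC), CD40 was read by ELISA 24 h after dosing, with cytotoxicity tracked by sulforhodamine B staining of parallel cultures and activity fitted bidirectionally versus DMSO.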

[4] = read-out: E-selectin (Homo sapiens) (UniProt P16581); test: BSK_LPS_Eselectin: BioMAP Diversity Plus: LPS Assay for Eselectin Biomarker Activity (AID 2283077); settings: primary human HUVEC with PBMC; actives raise or lower the signal
Method in brief: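 Dose chemical onto LPS-driven HUVEC/PBMC co-culture; after 24 h, run ELISA for E-selectin; fit up- and down-going responses relative to DMSO control.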

[5] = read-out: Interleukin-8 (IL8), CXCL8 (gene 3576); test: BSK_LPS_IL8: BioMAP Diversity Plus: LPS Assay for Interleukin-8 (IL8) Biomarker Activity (AID 2283078); settings: primary human HUVEC with PBMC; actives raise or lower the signal
Method in brief: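 In this LPS system, chemical-treated human umbilical vein endothelium/PBMC co-cultures were harvested at 24 h for IL-8 ELISA.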

[6] = BSK_LPS_SRB: Viability Assessment in the BioMAP Diversity Plus: LPS Assay (AID 2283079); settings: primary human HUVEC with PBMC;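 also: total protein by sulforhodamine B absorbance as a cytotoxicity measure; measured one day after compound addition; fitted in both directions against DMSO so loss or gain of signal counts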
Method in brief: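 Cytotoxicity endpoint in human endothelial–PBMC co-culture: 24 h exposure, then SRB (0.1%) staining, 560 nm read.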

[7] = read-out: Interleukin-1 alpha (IL1a), IL1A (gene 3552); test: BSK_LPS_IL1a: BioMAP Diversity Plus: LPS Assay for Interleukin-1 alpha (IL1a) Biomarker Activity (AID 2283080); settings: primary human HUVEC with PBMC; actives raise or lower the signal
Method in brief: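 Primary human HUVEC and PBMC co-culture stimulated with LPS is dosed and harvested at 24 h. Both increases and decreases in ELISA-measured IL-1a are scored relative to DMSO.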

[8] = read-out: Monocyte Chemoattractant Protein-1 (MCP1), CCL2 (gene 6347); test: BSK_LPS_MCP1: BioMAP Diversity Plus: LPS Assay for Monocyte Chemoattractant Protein-1 (MCP1) Biomarker Activity (AID 2283081); settings: primary human HUVEC with PBMC; actives raise or lower the signal
Method in brief: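 Values derive from bidirectional fitting against DMSO of ELISA-measured MCP-1 in a human primary endothelial and mononuclear cell co-culture, 24 h after chemical addition under LPS activation.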

[9] = BSK_LPS_PGE2: BioMAP Diversity Plus: LPS Assay for Prostaglandin E2 (PGE2) Biomarker Activity (AID 2283082); settings: primary human HUVEC with PBMC; actives raise or lower the signal;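 as to AC50: secreted prostaglandin E2 measured by ELISA in LPS-stimulated co-culture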
Method in brief: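 Primary human endothelial cells and blood mononuclear cells, co-cultured with LPS, receive test chemical; PGE2 ELISA follows at 24 h, with SRB-stained parallel cultures flagging cytotoxicity.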

[10] = read-out: Macrophage colony-stimulating factor (MCSF), CSF1 (gene 1435); test: BSK_LPS_MCSF: BioMAP Diversity Plus: LPS Assay for Macrophage colony-stimulating factor (MCSF) Biomarker Activity (AID 2283083); settings: primary human HUVEC with PBMC; actives raise or lower the signal
Method in brief: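 Bidirectional fit versus DMSO of ELISA-measured M-CSF in co-cultured human umbilical vein endothelial cells and PBMC, sampled 24 h after dosing.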

[11] = read-out: Tissue Factor, F3 (gene 2152); test: BSK_LPS_TissueFactor: BioMAP Diversity Plus: LPS Assay for Tissue Factor Biomarker Activity (AID 2283084); settings: primary human HUVEC with PBMC; actives raise or lower the signal
Method in brief: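 Read-out: CD142 ELISA, 24 h. System: LPS-driven human endothelial/PBMC co-culture. Analysis: up- or down-signal fitted against DMSO.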

[12] = read-out: Tumor necrosis factor (Homo sapiens) (UniProt P01375); test: BSK_LPS_TNFa: BioMAP Diversity Plus: LPS Assay for Tumour Necrosis Factor alpha (TNFa) Biomarker Activity (AID 2283085); settings: primary human HUVEC with PBMC; actives raise or lower the signal;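 as to AC50: TNFa protein level quantified by ELISA in the co-culture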
Method in brief: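 ELISA-based TNFa endpoint in a human endothelial–PBMC co-culture sampled 24 h post-exposure. Curves were fitted in both directions using DMSO as baseline of activity.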

[13] = read-out: Vascular cell adhesion molecule 1 (VCAM1), VCAM1 (gene 7412); test: BSK_LPS_VCAM1: BioMAP Diversity Plus: LPS Assay for Vascular cell adhesion molecule 1 (VCAM1) Biomarker Activity (AID 2283086); settings: primary human HUVEC with PBMC; actives raise or lower the signal
Method in brief: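 Measured by ELISA: VCAM-1 in LPS-activated HUVEC/PBMC co-cultures 24 h after treatment. Values reflect bidirectional fitting with DMSO as baseline.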

CD38, CD38 (gene 952) = test: BSK_SAg_CD38: BioMAP Diversity Plus: SAg Assay for CD38 Biomarker Activity (AID 2283087); settings: primary human HUVEC with PBMC; actives raise or lower the signal
Method in brief: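 Measures CD38 on a human endothelial/PBMC co-culture driven by SEB and TSST-1, 24 h after compound exposure, using ELISA with fluorescence detection; DMSO defines baseline for bidirectional curve fitting.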

CD40, CD40 (gene 958) [14] = test: BSK_SAg_CD40: BioMAP Diversity Plus: SAg Assay for CD40 Biomarker Activity (AID 2283088); settings: primary human HUVEC with PBMC; actives raise or lower the signal
Method in brief: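 Endpoint derived by fitting increases or decreases versus DMSO controls. CD40 is detected by fluorescence ELISA in a human vascular co-culture of endothelium and PBMC at 24 h.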

CD69, CD69 (gene 969) = test: BSK_SAg_CD69: BioMAP Diversity Plus: SAg Assay for CD69 Biomarker Activity (AID 2283089); settings: primary human HUVEC with PBMC; actives raise or lower the signal
Method in brief: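 ELISA, fluorescence read-out: CD69 on human umbilical vein endothelial cell + PBMC co-culture, 24 h post-dosing. Gain or loss of signal fitted bidirectionally against DMSO baseline.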

[15] = read-out: Monocyte Chemoattractant Protein-1 (MCP1), CCL2 (gene 6347); test: BSK_SAg_MCP1: BioMAP Diversity Plus: SAg Assay for Monocyte Chemoattractant Protein-1 (MCP1) Biomarker Activity (AID 2283090); settings: primary human HUVEC with PBMC; actives raise or lower the signal
Method in brief: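 Values derive from bidirectional fitting of ELISA-measured MCP1 against DMSO controls. Readings were taken 24 h after dosing human vascular endothelial cells co-cultured with peripheral blood mononuclear cells under superantigen stimulation.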

[16] = read-out: Monokine induced gamma interferon (MIG), CXCL9 (gene 4283); test: BSK_SAg_MIG: BioMAP Diversity Plus: SAg Assay for Monokine induced gamma interferon (MIG) Biomarker Activity (AID 2283092); settings: primary human HUVEC with PBMC; actives raise or lower the signal
Method in brief: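 ELISA readout of MIG/CXCL9; primary human umbilical vein endothelial cells co-cultured with peripheral blood mononuclear cells; 24 h post-dose; gain/loss fit vs DMSO baseline.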

[17] = BSK_SAg_PBMCCytotoxicity: PBMC Cytotoxicity Assessment in the BioMAP Diversity Plus: SAg Assay (AID 2283093); settings: primary human HUVEC with PBMC;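 also: PBMC viability measured as Alamar Blue reduction fluorescence at 546/580 nm; fitted both ways against DMSO so a hit may be loss or gain of signal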
Method in brief: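 Alamar Blue reduction (6 h, ex/em 546/580 nm) read after 90 h culture of PBMC pre-dosed 1 h then stimulated with SEB plus TSST-1, 20 ng/mL each. Gain or loss of signal fitted relative to DMSO.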

[18] = read-out: E-selectin (Homo sapiens) (UniProt P16581); test: BSK_SAg_Eselectin: BioMAP Diversity Plus: SAg Assay for Eselectin Biomarker Activity (AID 2283091); settings: primary human HUVEC with PBMC; actives raise or lower the signal
Method in brief: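 Endpoint values derive from bidirectional fitting relative to DMSO, using ELISA-measured E-selectin in a human vascular co-culture (umbilical vein endothelium plus PBMC) sampled 24 h after dosing.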

Measured: AC50

Chain of E-selectin (Homo sapiens) (P16581 whole entry, looked up): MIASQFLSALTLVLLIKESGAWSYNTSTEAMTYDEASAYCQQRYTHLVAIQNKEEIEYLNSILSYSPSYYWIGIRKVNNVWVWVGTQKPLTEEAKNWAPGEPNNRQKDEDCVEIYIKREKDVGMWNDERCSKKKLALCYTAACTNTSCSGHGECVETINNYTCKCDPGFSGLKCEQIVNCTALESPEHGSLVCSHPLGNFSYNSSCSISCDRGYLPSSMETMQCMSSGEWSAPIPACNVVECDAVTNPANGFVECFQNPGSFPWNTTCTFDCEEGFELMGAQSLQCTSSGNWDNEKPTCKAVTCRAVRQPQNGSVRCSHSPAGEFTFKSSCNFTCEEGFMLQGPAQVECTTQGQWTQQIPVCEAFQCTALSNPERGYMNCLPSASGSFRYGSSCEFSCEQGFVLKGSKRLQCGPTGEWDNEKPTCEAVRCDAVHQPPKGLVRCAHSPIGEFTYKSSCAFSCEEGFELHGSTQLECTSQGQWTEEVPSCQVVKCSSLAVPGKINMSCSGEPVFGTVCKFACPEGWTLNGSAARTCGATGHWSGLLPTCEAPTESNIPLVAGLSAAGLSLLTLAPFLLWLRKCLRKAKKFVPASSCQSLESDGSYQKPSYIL
Chain of Tumor necrosis factor (Homo sapiens) (P01375 whole entry, looked up): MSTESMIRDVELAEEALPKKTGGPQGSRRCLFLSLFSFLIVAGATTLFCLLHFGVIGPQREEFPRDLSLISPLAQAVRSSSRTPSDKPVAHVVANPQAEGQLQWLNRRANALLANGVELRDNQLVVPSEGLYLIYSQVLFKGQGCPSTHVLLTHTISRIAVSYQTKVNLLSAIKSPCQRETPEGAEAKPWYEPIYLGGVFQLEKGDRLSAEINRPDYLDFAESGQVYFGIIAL

Cc1ccc(N=C=O)cc1N=C=O
not listed: [18]
inactive: all other assays above

Nc1cc(Cl)cc(C(=O)O)c1Cl
not listed: [18]
inactive: all other assays above

CCN(CC)CCO
not listed: [18]
inactive: all other assays above

C1=Cc2cccc3cccc1c23
inactive: all assays above

CO[C@@H]1[C@H](OC(=O)NC(=O)CCl)CC[C@]2(CO2)[C@H]1[C@@]1(C)O[C@@H]1CC=C(C)C
active: [1] 6.36 µM | CD40, CD40 (gene 958) [3] 3.77 µM | [4] 9.98 µM | [7] 6.19 µM | [9] 6.2 µM | [10] 3.16 µM | [12] 10 µM | [13] 7.31 µM | CD38, CD38 (gene 952) 6.2 µM | CD40, CD40 (gene 958) [14] 7.52 µM | [18] 3.89 µM
inactive: [2] | [5] | [6] | [8] | [11] | CD69, CD69 (gene 969) | [15] | [16] | [17]

O=P(OCCCl)(OCCCl)OCCCl
inactive: all assays above
